# From PubChem BioAssay
# Rows were chosen to be rich in hits. Some 12% of all compounds tested hit in one or more screens of this group.
# Shiga inhibitor = Shiga toxin inhibition | Vero cells, Shiga toxin protein synthesis inhibition reporter | inhibition, % at 38.7 µM | 9.2% of 290,000 active; in the data active = inhibition mostly above about 28%, no sharp cut-off; inactive = mostly below about 43%; note: 0% is about no effect
# Cycloheximide cs = affects cycloheximide protein synthesis inhibition readout, counter-screen. cell reporter, cycloheximide protein synthesis inhibition counterscreen. max response, %. 12% of 300,000 active; in the data active = max response mostly above about 13%, no sharp cut-off; inactive = mostly below about 14%; note: read at 38.3 µM for the half of the compounds with a filed dose; 0% is about no effect
# NS1 function inh = influenza NS1 inhibition; Potency, µM (highest dose often 46.1 µM), without a hit: at the top dose activity, positive = more growth; AID 2326; 0.4% of 270,000 active; note: potency is the fitted concentration of half-maximal effect; actives are rising curves; nearly all actives have a fitted effect of over 50% in size
#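 S. cerevisiae expressing influenza A NS1, grown in glucose, washed, then diluted 1:100 into pH 6.0 -URA galactose medium with 23 nl compound. Growth recovery read as OD600; NS1-free strain serves as control.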
# SARS PLP yeast = SARS-CoV PLP inhibition in yeast. S. cerevisiae expressing SARS-CoV PLpro, growth rescue. Potency, µM (highest dose often 32.9 µM), without a hit: at the highest dose activity, positive = growth rescue, usual class: activators. 0.19% of 330,000 active. AID 485353; note: potency is the fitted concentration of half-maximal effect; 0% is about no effect; nearly all actives have a fitted effect of over 55% in size
# NS1 inh valid = influenza NS1 function inhibition validation; shares compounds with NS1 function inh; influenza NS1 function cell assay, 15-point titration; activity change, negative = inhibition, % at 32.9 µM; 1,400 tested, under 10 active; note: 0% is about no effect
# Flu PR8 replic = influenza virus titer reduction, NS1 project | shares compounds with NS1 function inh | MDCK infected influenza A/PR/8/34, virus titer TCID50; active compounds read low | virus titer (log TCID50), log10 TCID50 at 5 µM | 30% of 95 active | AID 504647; call rule not given here
# * = called active by the depositor; ? = inconclusive; / = not tested or not shown. Unless noted, calls come from the whole dose curve.
SMILES,Shiga inhibitor,Cycloheximide cs,NS1 function inh,SARS PLP yeast,NS1 inh valid,others
c1ccc(-c2ccccc2-c2nc(-c3ccncc3)no2)cc1,6.8,-1.0,-131.8%,-10.8%,/,
Cc1ccc(NC(=O)c2ccc3c(c2)C(=O)N(c2ccccc2C)C3=O)nc1,/,/,/,-4.9%,/,
COc1ccc(OC)c(/C=N/NC(=O)Cc2nc3ccccc3[nH]2)c1,-10.2,-1.4,2µM*,-9.0%,10.3,
O=C(CCn1c(=O)c2ccccc2n(Cc2cccc([N+](=O)[O-])c2)c1=O)N1CCc2ccccc2C1,-13.4,0.6,5.01µM*,-2.3%,9.3,
C=CCN1CCc2cccc3c2C1Cc1ccc(O)c(O)c1-3 (centres undefined),/,/,11.2µM*,/,-20.3,
CNC(=O)C1CN(C(=O)c2cccc(S(=O)(=O)N3c4ccccc4CC3C)c2)c2ccccc2O1 (centres undefined),/,/,/,5.8%,/,
Cc1ccc(CCC(=O)NCc2ccccc2)o1,-8.0,17.9,5.01µM*,-2.9%,0.7,
Cc1cc(C)cc(OCC(=O)NNC(=O)CN2C(=O)c3ccccc3C2=O)c1,12.0,-2.9,-15.4%,1.7%,/,
O=C(Nc1nccs1)c1cccc(N2C(=O)C3C4C=CC(C4)C3C2=O)c1 (centres undefined),-3.1,-3.8,5.9%,10.7%,/,
O=C(c1ccc(Cl)s1)N1CCN(c2ncccn2)CC1,-6.5,0.9,-11.6%,1.1%,/,
CCOc1ccc2[nH]c(=O)c(CN(Cc3ccc(F)cc3)C(=O)c3ccco3)cc2c1,-9.8,0.4,11.2µM*,-2.1%,-11.3,
Cc1cc(C)nc(OC(C(=O)O)C(OCC(C)C)(c2ccccc2)c2ccccc2)n1 (centres undefined),-5.3,-1.8,6.31µM*,-4.3%,32.2,
O=C(c1ccc2c(c1)OCO2)N1CCCC1,47.7,8.7,-10.1%,12.4%,/,
CCc1cccc(NS(=O)(=O)c2csc(C(N)=O)c2)c1,-11.7,-2.1,0.2%,2.9%,/,
CC(C)(C)NC(=O)CN(C(=O)c1snc(C(=O)NC2CCCCC2)c1N)c1ccccc1F,16.9,-2.4,3.16µM*,-4.4%,-24.2,
Cc1ccc(-n2nnnc2SCC(=O)c2cc(C)n(-c3cc(C)on3)c2C)c(C)c1,7.7,6.9,?,11.4%,-15.2,
O=C1Nc2cc(S(=O)(=O)N3CCCC3)ccc2N2CCCC12 (centres undefined),-11.7,3.7,12.6µM*,-0.3%,33.0,
O=S(=O)(N/N=C\C=C\c1ccccc1)c1ccc(Br)cc1,-14.2,-1.0,-131.6%,-31.1%,/,
Cc1c(C(=O)Nc2nccs2)oc2ccc(F)cc12,/,/,/,-0.6%,/,
C/C(=N\Nc1ccccc1)c1c(O)n(Cc2ccccc2)c(=O)[nH]c1=O,19.4,6.8,10µM*,-0.7%,-13.2,
Cc1[nH]n(-c2ccccc2)c(=O)c1N=Nc1c(Cl)cccc1Cl,29.8,3.8,3.3%,1.9%,/,
O=Cc1cn(CC(=O)N2CCOCC2)c2ccccc12,-7.1,-4.1,-5.5%,1.7%,/,
CCOc1ccc(C(=O)Cn2cnnc2C#N)cc1,16.1,-3.5,?,1.2%,5.8,
Cc1ccc(NC(=O)NNC(=O)Cn2nc(-c3ccccc3)c(-c3ccccc3)c(C#N)c2=O)cc1,-2.6,-2.8,?,-1.3%,-36.9,
COc1ccc(CN2CCN(C(=O)CCC(=O)Nc3nnc(CC(C)C)s3)CC2)cc1F,-4.2,-7.0,2.24µM*,15.2%,?,
SMILES,Shiga inhibitor,Cycloheximide cs,NS1 function inh,SARS PLP yeast,NS1 inh valid,others
CCCCC(=O)NC(=S)Nc1cccc(NC(=O)c2ccco2)c1,-12.4,-1.2,4.8%,6.1%,/,
CCn1c(CNC(=O)C2CCCCC2)cc2ccccc21,20.1,0.7,?,-5.1%,-6.7,
Clc1cc2c(c(CSC3=NCN(CC4CC4)CN3)c1)OCOC2,/,/,-3.1%,/,/,
CC1CCCCN1C(=O)COC(=O)c1ccc2ccccc2n1 (centres undefined),/,/,/,-5.0%,/,
CNC(=S)N/N=C/c1c(C)nn(-c2ccc(F)cc2)c1Cl,5.7,10.6,-5.6%,-0.7%,/,
O=C(N/N=C/c1ccc(N2CCOCC2)s1)c1ccc(NS(=O)(=O)c2cccs2)cc1,40.9,10.0,10µM*,0.4%,35.5,
CC(=O)c1ccc2c(c1)C1C(Cl)C(Sc3ccccc3[N+](=O)[O-])CC1C(c1ccccc1[N+](=O)[O-])N2 (centres undefined),7.5,4.2,2µM*,19.9%,10.9,
NCCCC[C@H](NC(=O)[C@@H](Cc1ccccc1)NC(=O)[C@H](Cc1c[nH]c2ccccc12)NC(=O)[C@@H](CCCCN)NC(=O)[C@@H](Cc1c[nH]c2ccccc12)NC(=O)[C@@H](N)Cc1cnc[nH]1)C(N)=O,-6.9,-7.7,/,/,/,
Cc1ccc(N2CC(C(=O)N3CCC(C(=O)Nc4nnc(C(C)(C)C)s4)CC3)CC2=O)cc1 (centres undefined),-6.9,-6.2,16.9%,2.2%,/,
CN(CCO)c1ccc(C=NNc2ccc([N+](=O)[O-])cc2S(=O)(=O)Nc2ccccc2C(=O)O)cc1,/,/,/,-0.2%,/,
CCOC(=O)C1=C(c2ccccc2)NC(SCC(=O)Nc2ccccc2C)=C(C#N)C1c1ccco1 (centres undefined),-6.0,3.9,11.2µM*,-0.1%,?,
COc1ccccc1/C=N/N1C(=O)C2C3C=CC(CC3)C2C1=O (centres undefined),35.5,12.9,/,-6.4%,/,
Cc1nn(C)c(C)c1C(C)NC(=O)c1cc(COc2cncc(Cl)c2)on1 (centres undefined),-11.2,15.2,-3.3%,?,/,
CC(C)CN1CCC(=O)N(C(CSc2ccc(Br)cc2)c2ccccc2)CC1 (centres undefined),24.8,32.3,/,/,/,
COc1ccc(/C=N/NC(=O)c2ccc3ccccc3c2)cc1OS(=O)(=O)c1ccc(NC(C)=O)cc1,21.3,-1.5,10µM*,3.9%,23.9,
Cc1c(Cl)cnc(NC(=O)COC(=O)c2cccc(S(=O)(=O)N3c4ccccc4CC3C)c2)c1Cl (centres undefined),-6.5,2.0,11.2µM*,9.4%,-12.7,
O=c1[nH]c(C2CCCN(S(=O)(=O)c3ccccc3)C2)nc2c1nnn2Cc1ccccc1Br (centres undefined),-10.8,0.7,7.08µM*,?,?,
Cc1ccc(Cn2nnc3c(=O)[nH]c(C4CCN(S(=O)(=O)c5ccc(F)cc5)CC4)nc32)cc1,5.8,3.4,12.6µM*,19.3%,4.1,
CC1CC(C)CN(C(=O)c2ccc3c(c2)OCCO3)C1 (centres undefined),/,/,/,0.3%,/,
O=C(Nc1ccc(Oc2ccccc2)cc1)C1CCN(c2ncccn2)CC1,3.8,-3.0,5.3%,9.8%,/,
O=C(CN(c1ccccc1)S(=O)(=O)c1ccccc1[N+](=O)[O-])NN=C1CCCCCCC1,21.1,-2.2,1.26µM*,2.5%,?,
CN(C)c1ccc(NC(=O)CSCc2nc3c(nnn3Cc3ccc(F)cc3)c(=O)[nH]2)cc1,15.1,8.3,6.31µM*,5.3%,-5.2,Flu PR8 replic=7.66
O=C(COc1ccccc1Cl)NNC(=O)c1ccc2c(=O)n3c(nc2c1)CCC3,/,/,/,-5.2%,/,
